Source: PubChem BioAssay
For some of these results: Entries with a potency or affinity are not part of this list. Active and inactive are the calls of the source. Unless noted, the rule behind the calls is not given here.

Legend:
[1] = antimalarial activity against Dd2 strain (AID 2302;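 active = growth inhibition above 50% at the single 2 µM test dose, taken to imply half-maximal potency below 2 µM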;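 note: 0% = DMSO untreated growth and 100% = chloroquine plus artemisinin killed control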); settings: P. falciparum Dd2 in RBCs, LDH growth readout, 72 h; at 2 µM; hits give high values
[2] = human hepatoma cell viability loss – ATP luminescence, cytotoxicity control for P. falciparum antimalarial project, primary screen (AID 2303;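 active = inhibition above 50%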;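 note: 0% = DMSO wells and 100% = digitonin-killed cells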); settings: HepG2 viability, 24-48 h, at 10 µM, hits give high values
[3] = target: L-lactate dehydrogenase (Plasmodium falciparum (isolate CDC / Honduras)) (UniProt Q27743); experiment: PfLDH activity inhibition – cell lysate, 3D7 strain, counter-screen for P. falciparum growth inhibition project (AID 2304);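 note: 0% = vehicle and 100% = reference inhibitor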; settings: P. falciparum 3D7 crude extract, LDH APAD/NBT absorbance; at 2 µM; hits give high values
L-lactate dehydrogenase (Plasmodium falciparum (isolate CDC / Honduras)), sequence (Q27743 whole entry, looked up): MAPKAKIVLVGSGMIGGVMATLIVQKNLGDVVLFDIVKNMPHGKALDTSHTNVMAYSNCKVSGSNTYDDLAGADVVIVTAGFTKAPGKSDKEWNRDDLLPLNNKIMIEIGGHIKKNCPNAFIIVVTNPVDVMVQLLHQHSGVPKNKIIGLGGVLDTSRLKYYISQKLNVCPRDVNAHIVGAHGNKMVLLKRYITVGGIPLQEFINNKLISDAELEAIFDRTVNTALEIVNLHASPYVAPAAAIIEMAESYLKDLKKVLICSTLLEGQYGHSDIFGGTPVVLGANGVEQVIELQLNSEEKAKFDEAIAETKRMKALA

[4] = inhibition of 3D7 malaria parasite growth – strain 3D7 (AID 2306);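 note: 0% = DMSO wells and 100% = chloroquine plus artemisinin control wells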; settings: P. falciparum 3D7 erythrocytic growth, LDH absorbance, 72 h; at 2 µM; hits give high values
[5] = target: Calcium-dependent protein kinase 1 (Plasmodium falciparum (isolate 3D7)) (UniProt P62344); experiment: PfCDPK1 kinase inhibitors, biochemical, TCAMS library (AID 1159585; cut-off not given, nearly all actives have IC50 up to about 0.98 µM;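 note: inhibitors leave more ATP so luminescence rises with inhibition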); settings: recombinant PfCDPK1, Kinase-Glo ATP depletion luminescence
Calcium-dependent protein kinase 1 (Plasmodium falciparum (isolate 3D7)), sequence (P62344 whole entry, looked up): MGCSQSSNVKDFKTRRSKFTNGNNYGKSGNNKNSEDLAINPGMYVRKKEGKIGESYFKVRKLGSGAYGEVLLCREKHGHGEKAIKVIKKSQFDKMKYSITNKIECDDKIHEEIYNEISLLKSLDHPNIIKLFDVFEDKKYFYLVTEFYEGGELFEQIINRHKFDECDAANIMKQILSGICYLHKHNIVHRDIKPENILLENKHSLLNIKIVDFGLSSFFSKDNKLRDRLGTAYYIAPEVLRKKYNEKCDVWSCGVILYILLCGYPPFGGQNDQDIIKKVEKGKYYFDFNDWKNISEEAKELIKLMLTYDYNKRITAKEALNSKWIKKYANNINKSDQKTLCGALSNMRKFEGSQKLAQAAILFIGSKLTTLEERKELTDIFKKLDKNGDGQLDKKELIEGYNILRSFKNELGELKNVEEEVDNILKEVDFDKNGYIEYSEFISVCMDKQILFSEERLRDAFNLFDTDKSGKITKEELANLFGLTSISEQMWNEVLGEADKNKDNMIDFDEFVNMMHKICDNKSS

[6] = target: Plasmodium falciparum protein kinase 6 (PK6, PF3D7_1337100) (UniProt Q8IDW1); experiment: PfPK6 kinase inhibitors, biochemical, TCAMS library (AID 1159586); settings: recombinant PfPK6, Kinase-Glo ATP depletion luminescence
Plasmodium falciparum protein kinase 6 (PK6, PF3D7_1337100), sequence (Q8IDW1 1-305): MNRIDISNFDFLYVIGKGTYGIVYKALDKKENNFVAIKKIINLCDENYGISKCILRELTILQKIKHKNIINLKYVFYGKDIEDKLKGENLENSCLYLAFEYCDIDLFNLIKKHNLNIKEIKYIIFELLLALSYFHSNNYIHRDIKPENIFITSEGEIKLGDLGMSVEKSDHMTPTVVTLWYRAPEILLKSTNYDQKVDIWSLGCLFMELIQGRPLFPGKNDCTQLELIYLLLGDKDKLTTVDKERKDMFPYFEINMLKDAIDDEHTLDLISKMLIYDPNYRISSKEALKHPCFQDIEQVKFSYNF

[7] = target: Protein kinase 7 (PK7), Plasmodium falciparum 3D7 (PF3D7_0213400) (UniProt Q7YTF7); experiment: inhibition of Plasmodium PK7 catalytic activity – biochemical, TCAMS antimalarial set, Kinase-Glo luminescence (AID 1159587); settings: recombinant PfPK7, Kinase-Glo ATP depletion luminescence
Protein kinase 7 (PK7), Plasmodium falciparum 3D7 (PF3D7_0213400), sequence (Q7YTF7 1-343): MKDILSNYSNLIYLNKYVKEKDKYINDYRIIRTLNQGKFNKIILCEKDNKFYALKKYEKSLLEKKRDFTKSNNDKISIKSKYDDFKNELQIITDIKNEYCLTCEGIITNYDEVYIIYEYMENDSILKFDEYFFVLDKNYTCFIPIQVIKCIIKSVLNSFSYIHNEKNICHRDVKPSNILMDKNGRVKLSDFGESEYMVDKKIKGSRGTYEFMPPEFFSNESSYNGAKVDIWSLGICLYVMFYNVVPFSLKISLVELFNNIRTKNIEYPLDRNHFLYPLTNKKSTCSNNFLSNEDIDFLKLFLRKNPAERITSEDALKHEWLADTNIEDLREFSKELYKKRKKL

[8] = target: Calcium-dependent protein kinase 4 (Plasmodium falciparum (isolate 3D7)) (UniProt Q8IBS5); experiment: PfCDPK4 kinase inhibitors, biochemical, TCAMS library (AID 1159588; cut-off not given, nearly all actives have IC50 up to about 0.91 µM); settings: recombinant PfCDPK4, Kinase-Glo ATP depletion luminescence
Calcium-dependent protein kinase 4 (Plasmodium falciparum (isolate 3D7)), sequence (Q8IBS5 whole entry, looked up): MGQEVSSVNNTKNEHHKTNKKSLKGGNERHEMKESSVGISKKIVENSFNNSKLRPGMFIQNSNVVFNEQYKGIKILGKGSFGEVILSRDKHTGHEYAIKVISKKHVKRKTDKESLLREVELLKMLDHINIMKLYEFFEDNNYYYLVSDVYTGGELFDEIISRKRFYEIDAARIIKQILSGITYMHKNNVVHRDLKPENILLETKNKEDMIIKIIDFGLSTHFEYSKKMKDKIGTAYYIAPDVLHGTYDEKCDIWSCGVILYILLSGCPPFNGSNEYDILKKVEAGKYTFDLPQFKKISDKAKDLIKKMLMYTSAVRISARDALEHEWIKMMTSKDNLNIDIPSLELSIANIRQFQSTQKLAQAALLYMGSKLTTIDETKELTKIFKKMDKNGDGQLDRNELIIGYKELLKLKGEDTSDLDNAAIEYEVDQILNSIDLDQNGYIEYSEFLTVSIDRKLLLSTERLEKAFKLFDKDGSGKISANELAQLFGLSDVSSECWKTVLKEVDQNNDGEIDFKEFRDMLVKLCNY

CC(Sc1n[nH]c(-c2cccs2)n1)C(=O)c1c[nH]c2ccccc12 (stereo not drawn)
active: growth inhibition [1] 58% | growth inhibition [4] 94%
inactive: inhibition [2] -8% | inhibition [3] 6% | outcome [5] | outcome [6] | outcome [7] | outcome [8]

CCCN1CCN(CCCNC(=O)c2cc3c(-c4ccc(Cl)cc4)nn(C)c3s2)CC1
active: growth inhibition [4] 88%
inactive: growth inhibition [1] 20% | inhibition [2] 46% | inhibition [3] -3% | outcome [5] | outcome [6] | outcome [7] | outcome [8]

O=C(Nc1cccc(-c2cccc(-c3nc4ccc(C(F)(F)F)cc4[nH]3)c2)c1)c1ccoc1
inactive: inhibition [2] 32% | inhibition [3] -2% | outcome [5] | outcome [6] | outcome [7] | outcome [8]
active: growth inhibition [1] 61% | growth inhibition [4] 99%

COc1cccc(C(=O)Nc2ccc(Nc3nc(C)cc(N(C)C)n3)cc2)c1
inactive: growth inhibition [1] 33% | inhibition [2] 1% | inhibition [3] -2% | outcome [5] | outcome [6] | outcome [7] | outcome [8]
active: growth inhibition [4] 92%

CCOc1ccc(C2CCN(CCCCNC(=O)c3ccc(NC(=O)c4ccc(Cl)cc4)cc3)CC2)c(OCC)c1
inactive: inhibition [2] 14% | inhibition [3] 0% | outcome [5] | outcome [6] | outcome [7] | outcome [8]
active: growth inhibition [1] 95% | growth inhibition [4] 101%

CC(C)(C)c1cc(NC2CC2)nc(-c2ccccn2)n1
inactive: inhibition [2] 7% | inhibition [3] -7% | outcome [5] | outcome [6] | outcome [7] | outcome [8]
active: growth inhibition [1] 79% | growth inhibition [4] 94%

CCN1CCN(CC(O)CNC(=O)Nc2ccc(Cl)cc2)CC1 (stereo not drawn)
inactive: inhibition [2] 29% | inhibition [3] 3% | outcome [5] | outcome [6] | outcome [7] | outcome [8]
active: growth inhibition [1] 99% | growth inhibition [4] 100%

COc1ccc(CNCc2cccc(-c3ccc(-c4nc5c(C)cccc5[nH]4)cc3)c2)cc1
inactive: inhibition [2] 23% | inhibition [3] 7% | outcome [5] | outcome [6] | outcome [7] | outcome [8]
active: growth inhibition [1] 70% | growth inhibition [4] 101%

COCCNCc1ccc(-c2ccc(CNc3ccc4ncccc4c3)cc2)cc1
active: growth inhibition [4] 85%
inactive: growth inhibition [1] 4% | inhibition [2] 41% | inhibition [3] -4% | outcome [5] | outcome [6] | outcome [7] | outcome [8]

NC(N)=NC(=O)Nc1cc(F)c(Cl)c(Br)c1
active: growth inhibition [1] 50% | growth inhibition [4] 101%
inactive: inhibition [2] -3% | inhibition [3] 1% | outcome [5] | outcome [6] | outcome [7] | outcome [8]

Cc1cccc2[nH]c(-c3cccc(-c4ccc(NC(=O)C5CCN(C)CC5)cc4)c3)nc12
active: growth inhibition [1] 100% | growth inhibition [4] 101%
inactive: inhibition [2] 16% | inhibition [3] 3% | outcome [5] | outcome [6] | outcome [7] | outcome [8]

CCCC(=O)NC(c1ccc(C(C)C)cc1)c1ccc2cccnc2c1O (stereo not drawn)
inactive: growth inhibition [1] 37% | inhibition [3] 0% | outcome [5] | outcome [6] | outcome [7] | outcome [8]
active: inhibition [2] 50% | growth inhibition [4] 90%

Cc1cc(=O)c(-c2ccc(Sc3ccc(Cl)cc3)cc2)c(C)[nH]1
inactive: inhibition [2] -3% | inhibition [3] -7% | outcome [5] | outcome [6] | outcome [7] | outcome [8]
active: growth inhibition [1] 84% | growth inhibition [4] 92%

O=C(NCC1CCN(C/C=C/c2ccccc2)CC1)Nc1ccc(Oc2ccccc2)cc1
inactive: growth inhibition [1] 11% | inhibition [2] 40% | inhibition [3] -3% | outcome [5] | outcome [6] | outcome [7] | outcome [8]
active: growth inhibition [4] 83%

Cc1nc(-c2ccc(C#N)cc2)sc1C(=O)NCCCCN1CCC(c2ccc3c(c2OCCO)CCCC3)CC1
active: growth inhibition [4] 99%
inactive: growth inhibition [1] 10% | inhibition [2] 14% | inhibition [3] 6% | outcome [5] | outcome [6] | outcome [7] | outcome [8]

COc1ccc(NC(=O)[C@H](Cc2ccccc2)Nc2cc(C)nc(NCc3ccccc3C)n2)cc1
inactive: inhibition [2] 16% | inhibition [3] 2% | outcome [5] | outcome [6] | outcome [7] | outcome [8]
active: growth inhibition [1] 71% | growth inhibition [4] 101%

CN1CCCN(Cc2cccc(-c3cccc(NC(=O)c4ccc(C#N)cc4)c3)c2)CC1
inactive: growth inhibition [1] 4% | inhibition [2] 7% | inhibition [3] 1% | outcome [5] | outcome [6] | outcome [7] | outcome [8]
active: growth inhibition [4] 89%

O=C(/C=C/c1ccc(Cl)c(Cl)c1)N1CCC(CCN2CCC(c3c[nH]c4cnccc34)CC2)CC1
inactive: inhibition [3] -2% | outcome [5] | outcome [6] | outcome [7] | outcome [8]
active: growth inhibition [1] 100% | inhibition [2] 93% | growth inhibition [4] 101%

O=C(OCc1ccccc1)N1CCc2c([nH]c3ccccc23)C1CCC(F)(F)F (stereo not drawn)
inactive: inhibition [2] 0% | inhibition [3] 3% | outcome [5] | outcome [6] | outcome [7] | outcome [8]
active: growth inhibition [1] 81% | growth inhibition [4] 94%

CCOc1cc2c(cc1OCC)C(c1cc(OC)c(O)cc1Cl)NCC2 (stereo not drawn)
active: growth inhibition [1] 97% | growth inhibition [4] 100%
inactive: inhibition [2] 15% | inhibition [3] -7% | outcome [5] | outcome [6] | outcome [7] | outcome [8]

CCCCCCN1CCC(NCc2cccc(-n3ccnc3)c2)CC1
active: growth inhibition [1] 101% | growth inhibition [4] 103%
inactive: inhibition [2] 3% | inhibition [3] 5% | outcome [5] | outcome [6] | outcome [7] | outcome [8]

NC1CCCN(Cc2cccc(-c3ccc(-c4nc5ccc(F)cc5[nH]4)cc3)c2)C1 (stereo not drawn)
inactive: inhibition [2] 40% | inhibition [3] -3% | outcome [5] | outcome [6] | outcome [7] | outcome [8]
active: growth inhibition [1] 99% | growth inhibition [4] 101%

O=C(/C=C/c1ccc(Cl)cc1)NCCCCCN1CCC(C(=O)Nc2ccc(Cl)c(Cl)c2)CC1
active: growth inhibition [4] 100%
inactive: growth inhibition [1] -4% | inhibition [2] 47% | inhibition [3] -3% | outcome [5] | outcome [6] | outcome [7] | outcome [8]

Cc1cc(C)cc(OCC(O)CN(CCN2CCOCC2)C(=O)Nc2ccc(Br)cc2)c1 (stereo not drawn)
inactive: growth inhibition [1] 19% | inhibition [2] 7% | inhibition [3] 0% | outcome [5] | outcome [6] | outcome [7] | outcome [8]
active: growth inhibition [4] 85%

CC(=O)c1c(Cc2ccccc2Cl)c[nH]c1C
active: growth inhibition [1] 53% | growth inhibition [4] 95%
inactive: inhibition [2] -2% | inhibition [3] 0% | outcome [5] | outcome [6] | outcome [7] | outcome [8]

CC1(C)N=C(N)N=C(N)C1c1ccc(Cl)c(Cl)c1 (stereo not drawn)
active: growth inhibition [4] 95%
inactive: growth inhibition [1] 0% | inhibition [2] 47% | inhibition [3] -6% | outcome [5] | outcome [6] | outcome [7] | outcome [8]

COc1ccc2nc3cc(Cl)ccc3c(NCCCCN)c2c1
inactive: inhibition [3] 7% | outcome [5] | outcome [6] | outcome [7] | outcome [8]
active: growth inhibition [1] 62% | inhibition [2] 52% | growth inhibition [4] 101%

O=C(Nc1ccc2c(ccn2C2CCCN(Cc3cc(F)cc(F)c3F)CC2)c1)c1ccco1 (stereo not drawn)
active: growth inhibition [1] 94% | growth inhibition [4] 89%
inactive: inhibition [2] 7% | inhibition [3] -1% | outcome [5] | outcome [6] | outcome [7] | outcome [8]

O=C(Nc1ccccc1)N(Cc1cccc(-c2ccc(CNCCc3ccccc3)cc2)c1)C1CCN(Cc2ccccc2)CC1
inactive: inhibition [3] 3% | outcome [5] | outcome [6] | outcome [7] | outcome [8]
active: growth inhibition [1] 95% | inhibition [2] 100% | growth inhibition [4] 101%

Cc1cc(NN=Cc2ccccn2)c2cc(C(F)(F)F)ccc2n1
inactive: inhibition [2] -10% | inhibition [3] -4% | outcome [5] | outcome [6] | outcome [7] | outcome [8]
active: growth inhibition [1] 100% | growth inhibition [4] 102%

Cc1cc(=O)c(-c2ccc(Oc3ccc(F)cc3)cc2)c(C)[nH]1
inactive: inhibition [2] -3% | inhibition [3] 3% | outcome [5] | outcome [6] | outcome [7] | outcome [8]
active: growth inhibition [1] 59% | growth inhibition [4] 85%

Cc1ccc(Sc2ccc(NC(=O)CN3CCN(C(=O)c4ccco4)CC3)cc2)cc1C
inactive: inhibition [2] 14% | inhibition [3] 1% | outcome [5] | outcome [6] | outcome [7] | outcome [8]
active: growth inhibition [1] 84% | growth inhibition [4] 92%

CCC(C)C#Cc1c(C)nc(N)nc1N (stereo not drawn)
inactive: growth inhibition [1] -4% | inhibition [3] 3% | outcome [5] | outcome [6] | outcome [7] | outcome [8]
active: inhibition [2] 53% | growth inhibition [4] 96%

c1ccc(CCNCc2ccc(-c3cccc(-c4nc5ccccc5[nH]4)c3)cc2)nc1
inactive: inhibition [2] 36% | inhibition [3] 7% | outcome [5] | outcome [6] | outcome [7] | outcome [8]
active: growth inhibition [1] 87% | growth inhibition [4] 100%

COc1cc(C2Nc3ccc4ccccc4c3C3=C2C(=O)CC(C)(C)C3)ccc1Oc1ccc([N+](=O)[O-])cc1C#N (stereo not drawn)
active: growth inhibition [1] 94% | growth inhibition [4] 99%
inactive: inhibition [2] 8% | inhibition [3] -1% | outcome [5] | outcome [6] | outcome [7] | outcome [8]

c1ccc(-c2nc(Nc3ccncc3)sc2-c2ccccc2)cc1
inactive: growth inhibition [1] 18% | inhibition [2] -5% | inhibition [3] 1% | outcome [5] | outcome [6] | outcome [7] | outcome [8]
active: growth inhibition [4] 97%

O=C(NC1CCCCC1)N(Cc1ccc(-c2ccc(CNCc3ccc4c(c3)OCO4)cc2)cc1)C1CCN(Cc2ccccc2)CC1
inactive: inhibition [2] 28% | inhibition [3] -2% | outcome [5] | outcome [6] | outcome [7] | outcome [8]
active: growth inhibition [1] 72% | growth inhibition [4] 102%

Cc1ccccc1C1CCN(C2CCC(NC(=O)/C=C/c3c[nH]c4ccccc34)CC2)CC1 (stereo not drawn)
active: growth inhibition [1] 51% | growth inhibition [4] 100%
inactive: inhibition [2] 30% | inhibition [3] 2% | outcome [5] | outcome [6] | outcome [7] | outcome [8]

COc1ccc([N+](=O)[O-])cc1N(Cc1ccccc1-c1ccccc1)S(=O)(=O)c1ccc(C(F)(F)F)cc1[N+](=O)[O-]
inactive: inhibition [2] 2% | inhibition [3] -6% | outcome [5] | outcome [6] | outcome [7] | outcome [8]
active: growth inhibition [1] 92% | growth inhibition [4] 88%

O=C(/C=C/c1ccc(Cl)c(Cl)c1)NC1CCN(Cc2ccc(O)cc2)C1 (stereo not drawn)
active: growth inhibition [4] 97%
inactive: growth inhibition [1] 4% | inhibition [2] 15% | inhibition [3] -1% | outcome [5] | outcome [6] | outcome [7] | outcome [8]

Oc1ccc2nc(N3CCNCC3)nc(NCCCc3ccccc3)c2c1
active: growth inhibition [4] 102%
inactive: growth inhibition [1] 0% | inhibition [2] 14% | inhibition [3] -4% | outcome [5] | outcome [6] | outcome [7] | outcome [8]
